Results taken from article PMC7862700, “An all-to-all approach to the identification of sequence-specific readers for epigenetic DNA modifications on cytosine”.

How the values were obtained:
Experiment in all cases: DAPPL (digital affinity profiling via proximity ligation, sequencing); 10 mM Tris-HCl pH 7.5, 50 mM NaCl, 1 mM DTT, 4% glycerol, room temperature, 30 min; GST-TFs on glutathione beads, 16-mer random dsDNA library, 0.1% formaldehyde crosslink after washing; high values mean tight binding
Settings in all cases: protein: recombinant; tags: N-terminal GST; dsDNA, one strand shown
FLI1 = target: T1, FLI1 (Homo sapiens, UniProt Q01543 1-452)
T1 sequence: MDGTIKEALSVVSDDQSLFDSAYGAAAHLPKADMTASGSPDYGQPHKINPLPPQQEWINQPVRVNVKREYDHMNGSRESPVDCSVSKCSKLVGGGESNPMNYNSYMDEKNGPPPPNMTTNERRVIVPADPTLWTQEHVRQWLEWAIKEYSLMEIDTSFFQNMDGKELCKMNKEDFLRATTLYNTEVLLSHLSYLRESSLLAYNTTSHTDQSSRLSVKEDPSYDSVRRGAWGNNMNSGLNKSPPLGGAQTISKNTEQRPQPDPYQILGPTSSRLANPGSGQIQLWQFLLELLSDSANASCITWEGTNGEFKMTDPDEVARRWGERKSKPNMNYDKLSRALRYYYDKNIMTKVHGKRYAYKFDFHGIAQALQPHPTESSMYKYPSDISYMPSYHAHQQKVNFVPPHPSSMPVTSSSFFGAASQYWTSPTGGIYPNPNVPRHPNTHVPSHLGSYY
How it was run: (§1)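 After expression in yeast as GST fusions, human transcription factors were bound to glutathione beads, DNA-barcoded and mixed with a tag-only sample. The pools were incubated with 200 nmole of a 16-mer random double-stranded DNA library in Tris/NaCl/DTT/glycerol buffer (30 min, room temperature), washed and crosslinked with 0.1% formaldehyde. Proximity ligation with BsaI/T4 ligase ran for 1 h at 37 °C, before PCR amplification and sequencing on an Illumina NextSeq500. Binding signal is a hexamer's read frequency for a factor divided by its frequency for the tag-only sample.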

GABPA = target: T2, GABPA (Homo sapiens, UniProt Q06546 1-454)
T2 sequence: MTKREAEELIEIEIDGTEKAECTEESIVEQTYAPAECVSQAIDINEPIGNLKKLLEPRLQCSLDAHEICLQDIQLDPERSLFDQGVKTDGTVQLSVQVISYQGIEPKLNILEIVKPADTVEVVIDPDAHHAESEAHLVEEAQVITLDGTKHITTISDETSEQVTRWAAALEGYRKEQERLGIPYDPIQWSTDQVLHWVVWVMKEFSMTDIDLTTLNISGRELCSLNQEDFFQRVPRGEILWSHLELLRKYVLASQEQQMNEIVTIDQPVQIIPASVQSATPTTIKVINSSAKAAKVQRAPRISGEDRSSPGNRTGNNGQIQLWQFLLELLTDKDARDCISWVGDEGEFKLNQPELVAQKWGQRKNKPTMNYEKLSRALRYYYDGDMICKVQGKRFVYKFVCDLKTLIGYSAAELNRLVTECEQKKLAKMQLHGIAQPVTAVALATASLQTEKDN
How it was run: as §1

ERG = target: T3, ERG (Homo sapiens, UniProt P11308 1-479)
T3 sequence: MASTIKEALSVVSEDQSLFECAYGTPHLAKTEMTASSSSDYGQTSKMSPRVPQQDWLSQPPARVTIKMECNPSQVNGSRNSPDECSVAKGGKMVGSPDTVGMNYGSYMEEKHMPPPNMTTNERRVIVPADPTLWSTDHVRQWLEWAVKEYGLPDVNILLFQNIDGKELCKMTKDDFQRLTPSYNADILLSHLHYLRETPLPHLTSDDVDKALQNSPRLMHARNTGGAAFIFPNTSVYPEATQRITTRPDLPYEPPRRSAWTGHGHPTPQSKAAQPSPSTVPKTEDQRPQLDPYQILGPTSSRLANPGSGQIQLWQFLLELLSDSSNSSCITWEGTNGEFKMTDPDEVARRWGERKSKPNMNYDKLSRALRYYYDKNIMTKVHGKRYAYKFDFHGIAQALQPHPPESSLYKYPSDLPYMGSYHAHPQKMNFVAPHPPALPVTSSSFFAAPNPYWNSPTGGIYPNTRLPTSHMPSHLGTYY
How it was run: as §1

ELF1 = ELF1 (Homo sapiens, UniProt P32519 1-619)
How it was run: as §1

SPIB = SPIB (Homo sapiens, UniProt Q01892 1-262)
How it was run: as §1

ELK3 = target: T4, ELK3 (Homo sapiens, UniProt P41970 1-407)
T4 sequence: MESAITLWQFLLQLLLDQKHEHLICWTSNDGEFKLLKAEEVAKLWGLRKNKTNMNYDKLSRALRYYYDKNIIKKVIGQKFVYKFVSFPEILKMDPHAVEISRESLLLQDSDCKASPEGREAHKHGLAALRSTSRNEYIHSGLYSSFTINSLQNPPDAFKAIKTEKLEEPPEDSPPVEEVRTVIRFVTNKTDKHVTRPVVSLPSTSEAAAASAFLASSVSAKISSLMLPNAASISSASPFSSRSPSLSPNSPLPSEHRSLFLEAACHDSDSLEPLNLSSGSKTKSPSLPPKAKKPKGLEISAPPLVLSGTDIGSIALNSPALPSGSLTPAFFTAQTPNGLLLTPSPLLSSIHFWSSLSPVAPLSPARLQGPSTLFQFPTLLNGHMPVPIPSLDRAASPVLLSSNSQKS
How it was run: as §1

ETV5 = ETV5 (Homo sapiens, UniProt P41161 1-510)
How it was run: as §1

SPIC = target: T5, SPIC (Homo sapiens, UniProt Q8N5J4 1-248)
T5 sequence: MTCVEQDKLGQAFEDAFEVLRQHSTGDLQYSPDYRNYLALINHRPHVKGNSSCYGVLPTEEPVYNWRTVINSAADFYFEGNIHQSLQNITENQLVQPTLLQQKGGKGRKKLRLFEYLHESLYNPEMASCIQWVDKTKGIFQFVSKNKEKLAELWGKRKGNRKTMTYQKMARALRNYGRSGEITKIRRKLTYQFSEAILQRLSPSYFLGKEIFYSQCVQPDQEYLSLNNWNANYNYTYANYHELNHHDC
How it was run: as §1

ELF4 = ELF4 (Homo sapiens, UniProt Q99607 1-663)
How it was run: as §1

ETV1 = ETV1 (Homo sapiens, UniProt P50549 1-477)
How it was run: as §1

SPDEF = target: T6, SPDEF (Homo sapiens, UniProt O95238 1-335)
T6 sequence: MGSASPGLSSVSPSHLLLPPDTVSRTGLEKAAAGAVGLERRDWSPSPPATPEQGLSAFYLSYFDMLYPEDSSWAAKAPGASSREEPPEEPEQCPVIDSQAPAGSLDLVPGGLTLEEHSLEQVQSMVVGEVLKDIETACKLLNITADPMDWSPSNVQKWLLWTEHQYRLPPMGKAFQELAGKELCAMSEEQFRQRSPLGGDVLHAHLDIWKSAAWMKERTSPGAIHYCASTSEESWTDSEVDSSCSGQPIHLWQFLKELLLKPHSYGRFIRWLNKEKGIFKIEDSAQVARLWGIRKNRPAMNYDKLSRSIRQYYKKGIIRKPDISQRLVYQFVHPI
How it was run: as §1

ETV1, sequence (P50549 whole entry): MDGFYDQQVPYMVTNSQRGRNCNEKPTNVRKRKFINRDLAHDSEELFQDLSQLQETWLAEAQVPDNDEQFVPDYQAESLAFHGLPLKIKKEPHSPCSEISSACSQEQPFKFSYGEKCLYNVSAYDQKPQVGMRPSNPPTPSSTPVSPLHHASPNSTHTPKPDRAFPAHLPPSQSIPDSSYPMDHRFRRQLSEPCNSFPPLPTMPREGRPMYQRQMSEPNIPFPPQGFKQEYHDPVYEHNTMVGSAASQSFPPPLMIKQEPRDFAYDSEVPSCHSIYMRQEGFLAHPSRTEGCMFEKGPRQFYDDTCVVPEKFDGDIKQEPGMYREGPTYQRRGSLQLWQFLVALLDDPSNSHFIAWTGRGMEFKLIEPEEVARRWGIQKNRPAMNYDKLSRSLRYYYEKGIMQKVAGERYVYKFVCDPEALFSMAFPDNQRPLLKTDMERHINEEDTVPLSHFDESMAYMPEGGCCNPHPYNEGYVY
ELF4, sequence (Q99607 whole entry): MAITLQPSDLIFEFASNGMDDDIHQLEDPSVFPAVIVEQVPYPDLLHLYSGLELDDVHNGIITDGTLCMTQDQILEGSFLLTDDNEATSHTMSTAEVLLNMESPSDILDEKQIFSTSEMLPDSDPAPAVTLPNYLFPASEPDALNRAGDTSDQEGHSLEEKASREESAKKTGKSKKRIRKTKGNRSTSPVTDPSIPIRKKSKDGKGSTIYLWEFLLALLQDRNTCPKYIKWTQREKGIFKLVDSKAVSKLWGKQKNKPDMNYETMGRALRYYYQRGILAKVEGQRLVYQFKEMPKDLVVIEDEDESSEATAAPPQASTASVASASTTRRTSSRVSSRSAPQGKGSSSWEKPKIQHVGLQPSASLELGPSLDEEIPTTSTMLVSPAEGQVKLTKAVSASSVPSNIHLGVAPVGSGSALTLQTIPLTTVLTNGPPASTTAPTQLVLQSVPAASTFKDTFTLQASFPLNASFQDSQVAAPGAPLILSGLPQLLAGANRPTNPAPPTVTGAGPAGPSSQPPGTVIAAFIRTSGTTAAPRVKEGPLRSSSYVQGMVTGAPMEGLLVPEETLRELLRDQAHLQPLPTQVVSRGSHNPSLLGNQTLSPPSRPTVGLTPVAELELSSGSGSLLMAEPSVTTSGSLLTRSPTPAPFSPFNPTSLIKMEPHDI
SPIB, sequence (Q01892 whole entry): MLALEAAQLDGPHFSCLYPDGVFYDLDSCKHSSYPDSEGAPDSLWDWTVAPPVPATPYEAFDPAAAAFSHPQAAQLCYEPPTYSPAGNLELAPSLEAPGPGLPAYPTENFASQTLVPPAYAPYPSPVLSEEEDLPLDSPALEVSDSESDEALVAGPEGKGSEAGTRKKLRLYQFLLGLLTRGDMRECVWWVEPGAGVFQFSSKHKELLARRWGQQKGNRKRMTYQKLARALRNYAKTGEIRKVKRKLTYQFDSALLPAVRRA
ETV5, sequence (P41161 whole entry): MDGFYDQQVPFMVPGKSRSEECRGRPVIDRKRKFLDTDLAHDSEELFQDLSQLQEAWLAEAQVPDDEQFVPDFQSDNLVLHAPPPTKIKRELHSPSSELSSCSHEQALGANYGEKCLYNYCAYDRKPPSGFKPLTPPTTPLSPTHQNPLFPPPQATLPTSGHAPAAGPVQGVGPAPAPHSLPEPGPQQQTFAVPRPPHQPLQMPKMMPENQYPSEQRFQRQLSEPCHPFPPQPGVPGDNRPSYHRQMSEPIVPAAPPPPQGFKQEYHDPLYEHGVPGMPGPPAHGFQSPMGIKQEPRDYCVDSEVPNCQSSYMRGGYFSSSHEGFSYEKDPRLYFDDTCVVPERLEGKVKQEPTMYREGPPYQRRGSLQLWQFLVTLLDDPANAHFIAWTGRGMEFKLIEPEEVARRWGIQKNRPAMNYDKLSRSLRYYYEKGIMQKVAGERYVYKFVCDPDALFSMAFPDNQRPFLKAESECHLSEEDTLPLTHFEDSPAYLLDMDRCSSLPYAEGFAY
ELF1, sequence (P32519 whole entry): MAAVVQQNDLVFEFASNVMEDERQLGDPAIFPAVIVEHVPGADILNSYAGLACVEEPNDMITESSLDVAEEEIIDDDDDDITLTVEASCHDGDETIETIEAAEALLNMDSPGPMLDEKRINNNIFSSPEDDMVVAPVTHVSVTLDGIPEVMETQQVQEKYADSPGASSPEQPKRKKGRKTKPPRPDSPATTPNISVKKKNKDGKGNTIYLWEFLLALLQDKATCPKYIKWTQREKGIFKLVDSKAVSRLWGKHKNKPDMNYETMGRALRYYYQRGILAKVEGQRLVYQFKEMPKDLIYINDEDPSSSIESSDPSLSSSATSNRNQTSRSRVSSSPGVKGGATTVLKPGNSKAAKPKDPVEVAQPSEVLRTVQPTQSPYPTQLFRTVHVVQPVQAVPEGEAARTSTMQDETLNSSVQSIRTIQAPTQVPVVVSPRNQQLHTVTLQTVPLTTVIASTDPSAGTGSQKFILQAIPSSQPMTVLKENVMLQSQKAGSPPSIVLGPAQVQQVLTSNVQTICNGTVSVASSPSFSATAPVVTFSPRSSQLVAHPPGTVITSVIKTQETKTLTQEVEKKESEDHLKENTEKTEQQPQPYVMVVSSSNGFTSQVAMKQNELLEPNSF

## TACGGT
FLI1
  binding signal: 1.01 fold enrichment (6-mer frequency, TF over GST control)
GABPA
  binding signal: 1.02 fold enrichment (6-mer frequency, TF over GST control)
ERG
  binding signal: 1.02 fold enrichment (6-mer frequency, TF over GST control)
ELF1
  binding signal: 1.01 fold enrichment (6-mer frequency, TF over GST control)
SPIB
  binding signal: 1.02 fold enrichment (6-mer frequency, TF over GST control)
ELK3
  binding signal: 1.11 fold enrichment (6-mer frequency, TF over GST control)
ETV5
  binding signal: 1.04 fold enrichment (6-mer frequency, TF over GST control)
SPIC
  binding signal: 1.02 fold enrichment (6-mer frequency, TF over GST control)
ELF4
  binding signal: 1.05 fold enrichment (6-mer frequency, TF over GST control)
ETV1
  binding signal: 1.01 fold enrichment (6-mer frequency, TF over GST control)
SPDEF
  binding signal: 1.1 fold enrichment (6-mer frequency, TF over GST control)
